These results are taken from PubChem BioAssay (NCATS).

Inconclusive results are not listed. Where a call stands in place of a potency, no number is given. The source made the active and inactive calls. The call rests on the fitted dose curve; in most records, active means well fitted inhibition curve with a large enough effect; inconclusive means small, poorly fitted or top-dose-only effect; inactive means no such curve, though single readings can be large or run the other way.
Potency means the concentration at half of the fitted maximal effect.

The nature of the experiment: qHTS to identify inhibitors of the type 1 interferon - major histocompatibility complex class I in skeletal muscle: primary screen against the NCATS Mechanism Interrogation Plate v5.0 (MIPE) Libary (AID 1347411). Further: nearly all actives have a fitted effect of over 65% in size. The note with it: iHSKM cells + IFN-b, HiBiT-tagged MHC-I luminescence, 24 h; series mostly up to 45.8 µM. The essentials: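 HLA-B HiBit myoblasts, dexamethasone-free medium + 4 ng/ml IFN-b, 24 h compound, 11-pt 1:3 from 46 uM final. Readout: Nano-Glo HiBiT lytic luminescence after 10 min lysis, RT.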
For orientation: In qHTS, concentration-response curves come from the screen itself.
As for `CN1C(=O)c2sccc2N(C)c2nc(Nc3ccc(S(N)(=O)=O)cc3)ncc21`, the Potency is 26.2 µM (active).
Then `CCNC1(C(N)=O)CCN(c2ncnc3c2nc(-c2ccccc2Cl)n3-c2ccc(Cl)cc2)CC1`, with “inactive”; and `Cn1cc(-c2cnn3c(N)c(Br)c(C4CCCNC4)nc23)cn1` (stereo unspecified), with “inactive”; and `CC1(C)CN(C(=O)c2ccc(-c3cccc4nc(NC(=O)C5CC5)nn34)cc2)C1`, with 4.15 µM (active).
For the compound `C=CC(=O)Nc1cccc(Nc2nc(Nc3ccc(NC4CN(CCF)C4)cc3OC)ncc2C(F)(F)F)c1`, the Potency was 16.5 µM (active).
Then `COc1cc2c(cc1OCCCN1CCCC1)N=C(N)C21CCC1`, with “inactive”; and `Cc1cc2c(F)c(Oc3ncnn4cc(OCC(C)OC(=O)C(C)N)c(C)c34)ccc2[nH]1` (stereo unspecified), with “inactive”.
Then `NC(=O)c1cnc(N[C@@H]2CCCC[C@@H]2N)nc1Nc1cccc(-n2nccn2)c1`, with 13.1 µM (active); and `O=C(Nc1ccnc(NC(=O)C2CC2)c1)c1c(Cl)cccc1Cl`, with “inactive”.
Then `CCOC(=O)[C@@]1(CCCCCCOc2ccc(Cl)cc2)CO1`, with “inactive”; and `O=C(NCCCNc1nc(Nc2cccc(CN3CCOCC3)c2)ncc1C1CC1)C1CCC1`, with “inactive”.
